Where “and” joins values, the source holds several entries; their conditions need not be identical. Equal values may be shown once. Results filed as inconclusive are left out. A call without a number means that no potency is given here. Calls of active or inactive are those of the source. Calls follow the shape of the dose curve; as a rule, active = well fitted curve in either direction with a large enough effect; inconclusive = small, poorly fitted or top-dose-only effect; inactive = no such curve, though single readings can be large or run the other way.
Target: Lysosomal alpha-glucosidase (Homo sapiens) (UniProt P10253)
Test: Confirmation of Inhibitors and Activators of Purified Human alpha-Glucosidase Using an Alternate Red Fluorescent Susbtrate
Details: purified enzyme, red fluorogenic substrate; series mostly up to 63.4 µM
In short: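 Concentration series tested against 4 nM purified human enzyme, pH 5.0 citrate buffer with Tween-20; 400 uM resorufin glycoside substrate, 20 min room temperature, NaOH/glycine stop. Fluorescence normalized to no-enzyme and full-activity controls; Hill-equation AC50.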

| SMILES | Potency |
| --- | --- |
| COc1ccc(C#Cc2cnc(Cl)c3cncnc23)cc1OC | inactive |
| CC(=O)c1ccc(N2CCN(S(=O)(=O)c3ccc4c(c3)CC(=O)N4)CC2)cc1 | 919 nM [inhibitor] (active) and 1.06 µM [inhibitor] (active) and 1.3 µM [inhibitor] (active) |
| CCCN1CNc2c(c(=O)[nH]c(=S)n2CCc2cccc(C)c2)C1 | 7.08 µM (active) |
| CCCN1CNc2c(c(=O)[nH]c(=S)n2CCC(C)(C)C)C1 | inactive |
| CC(=O)c1ccc(N2CCN(S(=O)(=O)c3ccc4[nH]c(=O)[nH]c4c3)CC2)cc1 | inactive |
| O=C1Cc2cc(S(=O)(=O)N3CCN(c4cccc(C(F)(F)F)c4)CC3)ccc2N1 | 14.9 µM [inhibitor] (active) |
| c1csc(-c2nc(NCC3CCCO3)c3ccccc3n2)c1 (stereo unspecified) | inactive |
| CC(O)[C@@H](O)[C@H]1CNc2nc(N)[nH]c(=O)c2N1 (stereo partly specified) | inactive |
| O=S(=O)(c1ccc(Cl)cc1)N1CCN(c2nc(Nc3cc(Cl)ccc3O)nc3ccccc23)CC1 | inactive |
| CCCN1CNc2c(c(=O)[nH]c(=S)n2CCc2cccc(C)c2C)C1 | 1.12 µM (active) |
| O=S(=O)(c1ccc(Cl)cc1)N1CCN(c2nc(-c3cccs3)nc3ccccc23)CC1 | inactive |
| OCC1NCC(O)C(O)C1O (stereo unspecified) | inactive |
| CCCN1CNc2c(c(=O)[nH]c(=S)n2CCc2ccc(Cl)c(Cl)c2)C1 | 2.24 µM (active) |
| CCCN1CNc2c(c(=O)[nH]c(=S)n2CCc2ccc(OCC)c(OCC)c2)C1 | 1.78 µM (active) |
| COc1cc(NS(C)(=O)=O)ccc1Nc1c2ccccc2nc2ccccc12 | inactive |
| CCCN1CNc2c(c(=O)[nH]c(=S)n2CCc2c(OC)cccc2OC)C1 | 14.1 µM (active) |
| CCCN1CNc2c(c(=O)[nH]c(=S)n2CCC)C1 | inactive |
| CCCN1CNc2c(c(=O)[nH]c(=S)n2CCc2ccccc2C)C1 | 8.91 µM (active) |
| CC(=O)c1ccc(N2CCN(S(=O)(=O)c3ccc4c(c3)oc(=O)n4C)CC2)cc1 | inactive |
| COc1ccc(C#Cc2c[nH]c(=O)c3cncnc23)cc1OC | inactive |
| OCCNc1nc(-c2cccs2)nc2ccccc12 | inactive |
| COc1ccc(N2CCN(S(=O)(=O)c3ccc4c(c3)CC(=O)N4)CC2)cc1 | 18.8 µM [inhibitor] (active) |
| CC(=O)c1ccc(N2CCN(S(=O)(=O)c3ccc4c(c3)CCC(=O)N4)CC2)cc1 | inactive |
| CC(=O)c1ccc(N2CCN(C(=O)c3ccc4c(c3)CC(=O)N4)CC2)cc1 | inactive |
| O=C1Cc2cc(S(=O)(=O)N3CCN(c4ccc(O)cc4)CC3)ccc2N1 | 2.37 µM [inhibitor] (active) |
| CCCN1CNc2c(c(=O)[nH]c(=S)n2CCc2c(Cl)cccc2Cl)C1 | 1.12 µM (active) |
